The list is not random: actives were taken first. Their share in the collection is about 7.6%.
KCNH2 3.1 inh – inhibitors of human KCNH2 3.1 potassium channel isoform. U2OS KCNH2 3.1, thallium flux FluxOr; active compounds read low. 0.95% of 340,000 active. activity change, % (tested at about 1.8 µM);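 active = maximum activity change below -70%; inconclusive = maximum activity change from -70% to -50%; inactive = maximum activity change above -50%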;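 note: thallium influx rate constant from kinetic fluorescence after stimulation buffer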
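Measured as rate of thallium-driven FluxOr signal in transduced U2OS cells carrying the 3.1 channel, read kinetically for 2 min upon stimulation; values are rate constants scaled to DMSO control wells.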
hERG WT inh – inhibitors of human wildtype KCNH2 potassium channel; Q12809; U2OS, BacMam KCNH2, thallium flux FluxOr; active compounds read low; activity change, % at 1.84 µM; 0.37% of 340,000 active;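 active = maximum activity change below -70%; inconclusive = maximum activity change between -70% and -50%; inactive = maximum activity change above -50%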
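U2OS cells transduced with wild-type KCNH2 virus are loaded with FluxOr dye for 45 min, and thallium flux is measured in kinetic reads before and after stimulation buffer. Rate constants are normalized to DMSO controls.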
KB-V1 cytotox – KB-V1 MDR subline cytotoxicity. AID 1347076. KB-V1 MDR cells viability, CellTiter-Glo, 72 h. 3.4% of 400,000 active. Potency, µM (doses to about 46.1 µM), hits mostly cytotoxic; note: nearly all actives have a fitted effect of over 60% in size
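KB-V1, DMEM (no phenol red) + 10% FBS; cpd pin-transferred, titration series; 72 h, 37 degrees C; CellTiter-Glo, luminescence. Data normalized, curve-fit.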
MCF10A rerep – inducers of DNA re-replication in MCF 10A breast cells; AID 624296; 2.9% of 350,000 active; Potency, µM (top dose mostly 46.1 µM), actives largely listed as activators; MCF 10A DNA re-replication, Hoechst nuclear intensity, 48 h; note: nearly all actives have a fitted effect of over 50% in size
KB-3-1 tox – KB-3-1 parental cell cytotoxicity; Potency, µM (top dose mostly 46.1 µM), usual class: cytotoxic; 1.4% of 400,000 active; KB-3-1 viability, CellTiter-Glo ATP luminescence, 72 h; AID 1347075; note: nearly all actives have a fitted effect of over 60% in size
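Cells are dispensed, compounds pinned in, plates held at 37 °C for 72 h, then CellTiter-Glo is added and luminescence read after 10 minutes. Cell line: parental KB-3-1 in phenol-red-free DMEM, 10% FBS.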
SW480 rereplic – DNA re-replication induction in SW480 cells; 1.8% of 340,000 active; AID 624297; SW480 DNA re-replication, Hoechst DNA content imaging, 48 h; Potency, µM (top dose mostly 46.1 µM), most hits filed as activators; note: nearly all actives have a fitted effect of over 55% in size
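Readout is total intensity of Hoechst-stained nuclei, excited at 405 nm and collected at 500-530 nm. Compound treatment lasted 48 hr at 37 C in 5% CO2 before staining.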
Each line names hits and unclear results; the compound was inactive in the other large screens. Unless noted, calls come from the whole dose curve; as a rule, active = well fitted curve in the direction sought with a large enough effect; inconclusive = small, poorly fitted or top-dose-only effect, or another doubt; inactive = no such curve, though single readings can be large; an effect the other way counts as inactive or inconclusive.

CCC/C(C#Cc1ccsc1)=C1/c2ccccc2C(=O)N1c1ccccc1	KB-V1 cytotox inconclusive, MCF10A rerep 23µM, SW480 rereplic inconclusive (no result: KCNH2 3.1 inh, hERG WT inh)
Cc1cccc(-n2cc(CNCCc3nc(C)cc(C)n3)c(-c3cccc(F)c3)n2)c1	MCF10A rerep 4.11µM, SW480 rereplic 23.1µM
Cc1ccccc1C(=O)c1cccn1CC(=O)NCCN1CCN(c2cccc(C)c2C)CC1	KCNH2 3.1 inh -79, hERG WT inh inconclusive, MCF10A rerep inconclusive, KB-3-1 tox inconclusive, SW480 rereplic inconclusive
Cc1ncc(CO)c(/C=N/Nc2cccc(Cl)n2)c1O	none
COc1ccccc1N(C)S(=O)(=O)c1ccc(Cl)c(C(=O)OCc2c(C)noc2C)c1	MCF10A rerep 16µM, SW480 rereplic inconclusive
CC(=O)NC(Cc1cccc(C)c1)C(=O)NC1CCN(C(=O)c2ccc([N+](=O)[O-])cc2)CC1 (stereo unspecified)	none
CC(C)c1ccc(C(=O)NCCCN2CCN(CCCNC(=O)c3ccc(C(C)C)cc3)CC2)cc1	KCNH2 3.1 inh inconclusive, KB-V1 cytotox inconclusive, MCF10A rerep 23µM, SW480 rereplic inconclusive
Cn1ncc(Br)c1C(=O)NC1C2CC3CC(C2)CC1C3 (stereo unspecified)	MCF10A rerep inconclusive
CCNC(=O)C1CCN(S(=O)(=O)c2ccc3c(c2)CCCN3C(C)=O)CC1	none (no result: KCNH2 3.1 inh, hERG WT inh, MCF10A rerep, SW480 rereplic)
CCNC(=S)NNC(=O)c1cc(-c2ccc(OC)cc2)nc2ccccc12	KB-V1 cytotox 9.2µM, KB-3-1 tox inconclusive (no result: SW480 rereplic)
Cc1ccc(C)c(-n2cc(CNC(C)Cn3cncn3)c(-c3ccccc3)n2)c1 (stereo unspecified)	none
FC(F)(F)c1cc(Cl)c2nc(-c3ccc(Cl)cc3)c(Cc3ccsc3)n2c1	KB-3-1 tox 12µM (no result: KCNH2 3.1 inh, hERG WT inh, MCF10A rerep, SW480 rereplic)
CCc1nnc(NC(=O)C2Cc3ccccc3CN2S(=O)(=O)CC)s1 (stereo unspecified)	none
Cn1c(C(=O)N2CCC(C(N)=O)CC2)cc2cc(Cl)ccc21	none
COc1ccc(NC(=O)Nc2cc(C)ccc2OC)cc1	none
N#CCC(=O)N/N=C1\CCCCC1C1CCCCC1 (stereo unspecified)	none
Clc1ccc(Cn2nnc(-c3ccc(N4CCOCC4)cc3)n2)cc1	KCNH2 3.1 inh -73.0
COc1cc2c(O)c3c(c(-c4ccc5c(c4)OCO5)c2cc1OC)C(=O)OC3	KB-V1 cytotox 4.61µM, MCF10A rerep inconclusive, KB-3-1 tox 14.6µM, SW480 rereplic 23.1µM
CC(Sc1nnc(-c2ccccc2F)o1)C(=O)Nc1ccc(N2CCOCC2)cc1 (stereo unspecified)	none
COc1ccc2c(CN(C)c3ccccc3)cc(=O)oc2c1	KB-V1 cytotox 18µM
Cc1oc2c(c1C(=O)NCc1cccnc1)C(=O)c1ccccc1C2=O	KB-V1 cytotox 2.59µM, MCF10A rerep inconclusive, KB-3-1 tox inconclusive
COc1ccc(OC)c(NS(=O)(=O)c2ccc(-c3cc(C)no3)s2)c1	KB-V1 cytotox inconclusive, KB-3-1 tox 4.6µM (no result: KCNH2 3.1 inh, hERG WT inh, MCF10A rerep, SW480 rereplic)
C1CC1Cc1noc(CN2CCN(C3C4CC5CC(C4)CC3C5)CC2)n1 (stereo unspecified)	MCF10A rerep 2.9µM
O=C(NCc1ccc(OC(F)(F)F)cc1)c1cccc2c1C(=O)c1ccc(N3CCCC3)cc1S2(=O)=O	none
Cc1ccc(S(=O)(=O)N2CCCCC2)cc1NC(=O)C1CCC1	KB-V1 cytotox 23µM
O=C(Nc1nc2ccccc2[nH]1)c1ccc(F)cc1	KCNH2 3.1 inh -97, KB-V1 cytotox inconclusive, KB-3-1 tox inconclusive, SW480 rereplic inconclusive
CCOC(=O)C1=C(C)N=C2c3ccccc3C(=O)C2C1c1ccc(Cl)cc1 (stereo unspecified)	KCNH2 3.1 inh -105
COc1ccc(OC)c(-c2csc(NC(=O)C3COc4ccccc4O3)n2)c1 (stereo unspecified)	none
Clc1nc(NCCc2ccccc2)c2cn[nH]c2n1	KB-V1 cytotox 1.2µM, MCF10A rerep inconclusive
CC1CCC(NC(=O)C2CCN(C(=O)Nc3ccccc3)CC2)CC1 (stereo unspecified)	KB-V1 cytotox 16.4µM, MCF10A rerep inconclusive
CCOC(=O)c1sc(N)c(C(=O)Nc2ccccc2OC)c1C	KB-V1 cytotox 10µM, MCF10A rerep 10µM, KB-3-1 tox inconclusive, SW480 rereplic 16µM
O=C1OCCN1C(=O)[C@H]1[C@H](c2ccc(Cl)cc2)C(c2cccc(Cl)c2)=NN1c1ccccc1	MCF10A rerep inconclusive, SW480 rereplic 12µM
O=C(NCc1ccc(Cl)cc1)c1ccc(-c2ccccc2C(F)(F)F)o1	MCF10A rerep 23µM
Cn1c(=O)c2c(nc(N3CCCCC3)n2CC(O)COc2ccccc2)n(C)c1=O (stereo unspecified)	none
CCCC1O[C@@H]2C[C@H]3[C@@H]4CCC5=CC(=O)C=C[C@]5(C)[C@H]4[C@@H](O)C[C@]3(C)[C@]2(C(=O)CO)O1 (stereo partly specified)	none
COC(=O)c1ccccc1-c1ccc(C=O)o1	none
COc1ccc(C2C(C#N)=C(SC)NC3=C2C(=O)CC(C)(C)C3)cc1 (stereo unspecified)	KB-V1 cytotox inconclusive, KB-3-1 tox inconclusive
CC1=NNC(=O)C1C(c1ccccc1)C(C#N)C#N (stereo unspecified)	none
COc1ccc(OC)c(CNC(=O)c2coc(=O)c3ccccc23)c1	none
COc1cccc(Oc2ccc(S(=O)(=O)N3CCOCC3)cc2[N+](=O)[O-])c1	none
Cc1c(Cl)ccc2sc(N3CCN(C(=O)CCS(=O)(=O)c4ccc(F)cc4)CC3)nc12	KB-3-1 tox inconclusive (no result: KCNH2 3.1 inh, hERG WT inh, MCF10A rerep, SW480 rereplic)
Cn1c(Oc2ccncc2)nc2cc(-c3ccsc3)sc2c1=O	none (no result: KCNH2 3.1 inh, hERG WT inh, MCF10A rerep, SW480 rereplic)
COc1ccc(OCC(=O)OC2CCN(C)CC2)cc1	none
Cc1ccc2nc3c(cc(C(=O)NCCCn4ccnc4)n3C)c(=O)n2c1	MCF10A rerep 14.6µM, SW480 rereplic inconclusive
Cc1ccc(CN(C(=O)COc2cccc(Cl)c2)c2ccccn2)o1	none (no result: KCNH2 3.1 inh, hERG WT inh, MCF10A rerep, SW480 rereplic)
CCCCNCCOCCOc1ccccc1-c1ccccc1	KB-V1 cytotox 18µM, SW480 rereplic inconclusive
CCOC(=O)CNC(=S)SC	none
CCCCn1c(SCC(=O)N2CCCC2)nc2c1c(=O)n(C)c(=O)n2C	KB-V1 cytotox 9.2µM
FC(F)(F)c1nnc2c(Sc3ccccc3)nc3ccc(Cl)cc3n12	KB-V1 cytotox inconclusive, MCF10A rerep 11.6µM, KB-3-1 tox inconclusive, SW480 rereplic inconclusive
Cc1cccn2c(=O)c3cc(C(=O)NCCN4CCOCC4)n(C)c3nc12	KB-V1 cytotox inconclusive, MCF10A rerep inconclusive, SW480 rereplic inconclusive
CCCn1c(CCNC(=O)c2ccco2)nc2ccccc21	none
Clc1ccc(C[n+]2csc3ccccc32)cc1	KB-V1 cytotox 23µM
